# Assay results as given in PubChem BioAssay (NCI).
# The panel holds about 83,000 compounds, 20% with a hit somewhere; the sample as a whole holds those more often.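 Plates (96-well) were seeded with cells, treated with compound at one concentration, and incubated for 48 hours before percent growth was determined.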 The source made the active and inactive calls. How the source made its calls: active means growth percent below 10; inactive means the rest.
# System: HOP-62 NSCLC
# Experiment: NCI-60 one-dose screen, 48 h (100 = growth as untreated, 0 = no growth, -100 = all killed)
# Settings: 10 µM unless noted
row,SMILES,growth
1,Clc1nc(N2CCC[N+]3(CC2)CC[N+]2(CCCNCC2)CC3)nc(N2CCC[N+]3(CC2)CC[N+]2(CCCNCC2)CC3)n1 (configuration not stated),91.1% (inactive)
2,O=C(Nc1ccccc1CNc1nc(Nc2ccc(OCCN3CCCC3)cc2)ncc1Cl)NC1CCCCC1,83.3% (inactive)
3,Cc1nc2c(c(-c3ccccc3)n1)Cc1c(ccc3ccccc13)O2,90.9% (inactive)
4,COC(CCP(=O)(c1ccccc1)c1ccccc1)(C(=O)c1ccccc1)c1ccccc1 (configuration not stated),88% (inactive)
5,Nc1ncc(-c2ccc3ncnc(N4CCc5cc(F)c(Cl)cc54)c3c2)cc1C=O,15.2% (inactive)
6,CC(C)(C)n1cc(-c2ccnc(NCCNS(=O)(=O)c3ccc(C(F)(F)F)cc3)c2)c(-c2ccccc2)n1,97.8% (inactive)
7,Clc1ccc(C2=Nn3c(nnc3-c3cc(Cl)cc(Cl)c3Cl)SC2)cc1,16.2% (inactive)
8,O=C(NC1CCCCCC1)c1ccc2c(=O)n3c(nc2c1)CCCCC3,99.2% (inactive)
9,C=C1C(=O)O[C@H]2[C@H]1CC/C(CNC(=O)/C=C/c1cc(OC)c(OC)c(OC)c1)=C\CC[C@@]1(C)O[C@@H]21,26% (inactive)
10,Cc1c(CC(=O)Nc2ccccc2)nnn1-c1ccccc1,108% (inactive)
11,CCn1c2ccccc2c2cc(C(O)c3cccc4ncccc34)ccc21 (configuration not stated),32.8% (inactive)
12,CSc1nc(CC(C)C)c(C#N)c(=O)n1C,79.3% (inactive)
13,Oc1c(Cl)cc(Cl)c2ccc(CN3CCNCC3)nc12,29.3% (inactive)
14,CO[C@H]1CC(c2ccc[nH]2)=N[C@]12O[C@@H](C)C[C@@H]1CCCCCCCc3ccc([nH]3)[C@H]12,14.8% (inactive)
15,Nc1c(C(=O)c2ccc(Cl)cc2)sc(Nc2ccccc2)c1-c1nc2ccccc2s1,-7.72% (active)
16,Cn1nc(-c2ccc(Cl)cc2)nc2c(=O)n(C)c(=O)nc1-2,-72.9% (active)
17,Cc1ccc(C2=Nc3c(N)nc(N)nc3NC(c3cccc(Nc4ccnc5cc(C(F)(F)F)ccc45)c3)C2)cc1 (configuration not stated),34.1% (inactive)
18,COC(=O)[C@H](C)NC(=O)c1ccc(NC(=O)c2[nH]c(C)c(Cl)c2Cl)c(OCCN)c1,106% (inactive)
19,CC(C)=CC(=O)C1C(=O)c2ccccc2C1=O,102% (inactive)

row,SMILES,growth
1,C=CCn1c(SCC(=O)Nc2ccc(C(=O)/C=C/c3ccc(Cl)cc3)cc2)nnc1-c1ccc(Cl)c(Cl)c1,84.3% (inactive)
2,CC(C)n1cc(C2=C(c3cccc4ccccc34)C(=O)NC2=O)c2cc(Br)ccc21,78.5% (inactive)
3,CC1(C)C2=C(C(=O)N1Cc1ccccc1)C(c1ccco1)N(C(=O)C1CCC1)CCN2 (configuration not stated),103% (inactive)
4,COc1cc(OC)cc(C(=O)Nc2cnc(Nc3ccc(N4CCOCC4)nc3)nc2Oc2ccc(C(F)(F)F)cc2)c1,43.1% (inactive)
5,C=C(c1ccc(C(=O)O)c(F)c1)c1cc2c(cc1C)C(C)(C)C=CC2(C)C,70% (inactive)
6,O=C1c2c(c3c4cc(F)ccc4oc3c3[nH]c4ccccc4c23)C(=O)N1O,24.2% (inactive)
7,CCCN1C(=O)N(CCC)C2C1NC(=S)N2/N=C/C=C/c1ccccc1OC (configuration not stated),38.7% (inactive)
8,O=C(Nc1ccccc1)Nc1ccccc1CNc1nc(Nc2ccc(OCCN3CCCC3)cc2)ncc1Cl,79.3% (inactive)
9,O=C1NC(=O)C(=Cc2cc(-c3ccc(Cl)cc3)n(-c3ccccc3)n2)C(=O)N1,99.4% (inactive)
10,COc1ccc(-c2nc3cc(C(=O)NC4CCCCC4)ccc3n2C2CCCCC2)cc1,101% (inactive)
11,O=c1ccc2c(ccc3ncccc32)o1,109% (inactive)
12,CC/C(=C(/c1ccc(Cl)cc1)c1ccc(OCCN(CC)CC)cc1)c1ccc(OC)cc1,89.2% (inactive)
13,COc1ccc(N2C(=O)/C(=C/C(Cl)=C/c3ccc([N+](=O)[O-])cc3)SC2=S)cc1,-9.71% (active)
14,CCOC(=O)CC1CSC(N/N=C(/C)c2cccc(C(F)(F)F)c2)=N1 (configuration not stated),97% (inactive)
15,CSc1nc(N)c2c(n1)NC(c1ccccc1)C1CCc3ccccc3C1=N2 (configuration not stated),64.4% (inactive)
16,COc1cc2cc(Oc3ccc(NC(=O)Nc4ccc(F)c(C(F)(F)F)c4)cc3)c(C)nc2cc1OCCN1CCCCC1,95.4% (inactive)
17,O=C(Nc1ncc(Cc2ccccc2)s1)c1cc(-c2ccccc2)nc2ccccc12,94.1% (inactive)
18,CN1CCN(Cc2ccc(NC(=O)c3cncc(C#Cc4cnc(N)c5ncccc45)c3)cc2Cl)CC1,89.8% (inactive)
